From PubChem BioAssay
Most compounds without a hit are left out; they make up all but 5.7% or so of the library.
ssDAF-12 act – S. stercoralis DAF-12 nuclear receptor activators, primary screen, cell-based, luminescence, HEK293, GRIP1 co-expression, lit1-tk-luc. Nuclear hormone receptor DAF-12 (Strongyloides stercoralis). HEK293 ssDAF-12/GRIP1 lit1-tk-luc reporter; % of 3 µM dafachronic acid response. activation, % at 6.8 µM. 370,000 compounds, 1% hits. AID 652126, 2013;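 active = activation above the mean over all tested compounds plus 3 SD, cut at about 0.9% in these data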
hcDAF12 agonist – H. contortus DAF-12 nuclear receptor activators, primary screen, cell-based, luminescence, HEK293, lit1-tk-luc reporter; 370,000 compounds, 1.4% hits; activation, % at 6.8 µM; HEK293 hcDAF-12 lit1-tk-luc reporter; 0% DMSO, 100% Δ7-dafachronic acid;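 active = activation above the mean of all tested compounds plus 3 SD, cut at about 5.5% in these data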
AHR activator – AHR activators, primary screen, cell-based, luminescence, luciferase reporter, human | Aryl hydrocarbon receptor (Homo sapiens), P35869 | AHR-responsive luciferase reporter cells | activation, % at 5 µM | 320,000 compounds, 2.5% hits | AID 2796, 2010; in the data active = activation above about 47%
Target sequence (P35869 whole entry, looked up): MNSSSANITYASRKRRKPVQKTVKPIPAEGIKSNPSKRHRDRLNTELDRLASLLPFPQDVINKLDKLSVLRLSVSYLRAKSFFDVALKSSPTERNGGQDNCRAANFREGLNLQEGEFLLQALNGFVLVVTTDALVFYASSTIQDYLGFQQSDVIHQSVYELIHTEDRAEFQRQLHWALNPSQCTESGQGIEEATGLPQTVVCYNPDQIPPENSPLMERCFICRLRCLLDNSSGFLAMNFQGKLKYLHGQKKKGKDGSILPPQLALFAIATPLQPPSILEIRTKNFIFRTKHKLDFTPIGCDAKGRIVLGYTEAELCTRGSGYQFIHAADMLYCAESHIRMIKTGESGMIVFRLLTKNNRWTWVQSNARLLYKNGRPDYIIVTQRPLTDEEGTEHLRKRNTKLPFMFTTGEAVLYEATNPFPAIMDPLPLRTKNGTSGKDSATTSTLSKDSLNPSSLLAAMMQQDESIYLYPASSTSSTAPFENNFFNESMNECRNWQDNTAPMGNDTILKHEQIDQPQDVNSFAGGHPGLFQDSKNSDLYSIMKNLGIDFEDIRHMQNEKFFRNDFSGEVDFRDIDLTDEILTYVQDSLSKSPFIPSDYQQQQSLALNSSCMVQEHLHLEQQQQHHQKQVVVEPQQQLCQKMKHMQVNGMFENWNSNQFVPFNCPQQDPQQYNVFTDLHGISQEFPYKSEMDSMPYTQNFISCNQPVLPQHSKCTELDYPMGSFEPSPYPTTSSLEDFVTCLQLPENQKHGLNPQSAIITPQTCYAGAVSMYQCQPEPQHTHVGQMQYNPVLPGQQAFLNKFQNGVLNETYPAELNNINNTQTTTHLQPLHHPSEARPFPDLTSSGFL
DAX1 inh-1 – DAX1 (NR0B1) inhibitors on StAR promoter, primary screen, cell-based, luminescence, SF-1 (NR5A1), full-length DAX-1; HEK293T StAR-luciferase reporter, SF-1/DAX-1 repression relief; inhibition, % at 6.8 µM; 370,000 compounds, 1.1% hits; AID 652010, 2013;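 active = inhibition above the mean over all tested compounds plus 3 SD, cut at about 3.6% in these data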;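 also: higher inhibition means more luminescence from relief of DAX-1 repression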
DAX1 inh-2 – DAX1 (NR0B1) inhibitors, primary screen, cell-based, HEK293, Gal4-DAX1, luciferase luminescence; HEK293 Gal4-DAX1 luciferase reporter; inhibition, % at 6.75 µM; 340,000 compounds, 0.99% hits; AID 504766, 2011;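 active = inhibition above the mean over all tested compounds plus 3 SD, cut at about 4.2% in these data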;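 also: inhibition shows as a rise in luminescence from relieved DAX1 repression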
hgDAF-12 ag – H. glycines DAF-12 receptor agonists, primary screen, cell-based, luminescence, HEK293, GAL4 fusion, UAS-luciferase. Nuclear hormone receptor DAF-12 (Heterodera glycines), GAL4 fusion. HEK293 GAL4-hgDAF12 UAS-luciferase reporter, agonist luminescence; normalized to butyrate control. activation, % at 6.8 µM. 370,000 compounds, 1.8% hits. AID 687014, 2013;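 active = activation above a cutoff set at the mean of all screened compounds plus 3 SD, cut at about 10% in these data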
Large screens that a line does not name were inactive.

C(=N\Nc1nc(-c2ccccn2)nc2ccccc12)/c1ccccc1	none (no result: ssDAF-12 act, hcDAF12 agonist, DAX1 inh-1, DAX1 inh-2, hgDAF-12 ag)
O=C(N=Nc1c(O)[nH]c2ccc(Br)cc12)c1ccco1	none (no result: AHR activator)
O=C(CCCCC(=O)Nc1c(I)cc(I)c(C(=O)O)c1I)Nc1c(I)cc(I)c(C(=O)O)c1I	ssDAF-12 act 1.9
O=C(/C=C/NNC(=O)c1ccccc1)c1ccc([N+](=O)[O-])cc1	DAX1 inh-2 4.4
COc1cc(NC(=O)c2cc(OC)c(OC)c(OC)c2)ccc1NC(=O)c1cccs1	none
Cc1ccccc1NC(=S)NC(=O)c1cncc(Br)c1	none
CSc1nncn1/N=C/c1cc(Cl)ccc1F	none
C[C@@H]1CN([C@@H](C)CO)C(=O)c2cc(NS(=O)(=O)c3cccs3)ccc2O[C@H]1CN(C)Cc1ccc(C(F)(F)F)cc1	none
COc1ccc(Cc2nc(=S)[nH][nH]2)cc1Br	DAX1 inh-2 4.5
Cc1cc(O)cc(O[C@H]2OC(CO)[C@H](O)[C@@H](O)[C@H]2O)c1 (some centres not stated)	none
O=S(=O)(N1CCCCC1)n1c(Cc2ccccc2)nc2ccccc21	ssDAF-12 act 1.9
CC(=O)[C@@H]1[C@@H](C(=O)c2ccc(C)cc2)[C@]2(C(=O)Nc3ccccc32)[C@H]2C=Cc3cc(F)ccc3N12	none
c1ccc(CCn2nnc3ccccc32)cc1	DAX1 inh-2 6.3
Cc1cc(O)c(NC(=O)c2ccc(Br)o2)cc1C	ssDAF-12 act 2.1, hcDAF12 agonist 5.8, hgDAF-12 ag 13
COC(=O)C(=O)C1CCc2c(Cl)cc(OC)c(OC)c2C1=O (configuration not stated)	none (no result: AHR activator)
CCCCN1C(=O)N2Cc3cc(OC)ccc3C2CS1(=O)=O (configuration not stated)	hcDAF12 agonist 5.6, hgDAF-12 ag 11 (no result: AHR activator, DAX1 inh-2)
CCCCNC(=O)c1ccc(CS(=O)(=O)c2cccc(C(F)(F)F)c2)o1	none
Cc1[nH]n(-c2ccccc2)c(=O)c1N=Nc1nccs1	AHR activator 86
O=C(NNC(=O)c1ccccc1OCc1ccc(F)cc1)c1ccncc1	none
CC(=O)Nc1ccc(NC(=O)Nc2ccc3c(c2)N(C)C(=O)CS3)cc1	none
COc1ccc(NC(=O)/C(C#N)=C/c2ccc[nH]2)c(OC)c1	hcDAF12 agonist 6.5
Cc1cc(NC(=O)CCC(=O)N(Cc2ccco2)C2(C(=O)NC3CCCCC3)CCN(C)CC2)no1	none
Cc1ccc(Nc2nc(-c3sc(C)nc3C)cs2)cc1	AHR activator 62
Cc1cc(NC(=O)c2ccccc2Cl)no1	none
Cn1c(=O)oc2cc(S(=O)(=O)N3CCC(C(=O)N4CCN(c5ccccc5)CC4)CC3)ccc21	none
COc1ccc(/C=C2\SC(=O)N(CC(=O)NN3CCN(C)CC3)C2=O)cc1OC	DAX1 inh-2 4.7
C#CCSc1nnc(-c2cccc3ccccc23)o1	ssDAF-12 act 1.7
c1csc(-c2ccn[nH]2)c1	none
Cn1c(=O)cc(SCC(=O)Nc2ccccn2)c2ccccc21	AHR activator 62.2 (no result: DAX1 inh-2)
COc1ccc2c(c1)CCc1c(C(=O)N3CCCCCC3)noc1-2	DAX1 inh-1 3.8
CCCCOC(=O)Nc1nnc(/C=C/c2ccc(OC)cc2)s1	none
Cc1cccc(NC(=O)c2ccco2)c1C(=O)O	none (no result: DAX1 inh-2)
O=C(O)C1CCC(Cn2c(SCc3cc(=O)n4ccccc4n3)nc3ccsc3c2=O)CC1 (configuration not stated)	DAX1 inh-2 5.0
CC(=O)c1ccc(Nc2cc(C)nc3c(C)cccc23)cc1	AHR activator 49, hgDAF-12 ag 11
CC(NC(=O)C12CC3CC(CC(C3)C1)C2)C(=O)NN=Cc1ccc([N+](=O)[O-])o1 (configuration not stated)	ssDAF-12 act 1.6
Cn1c(CNc2ccccc2F)nc2ccccc21	hgDAF-12 ag 11 (no result: AHR activator, DAX1 inh-1, DAX1 inh-2)
Cc1nc(-c2ccc3c(c2)OCCO3)cs1	none
Cc1ccccc1N=C1NC(=O)/C(=C/c2cccnc2)S1	ssDAF-12 act 1.9
CCOC(=O)N1CCN(S(=O)(=O)c2ccc(C(=O)Nc3nc4ccccc4s3)cc2)CC1	none
O=C(N/N=C\c1ccc(Sc2ccccn2)o1)c1cccc(Br)c1	AHR activator 61
O=c1[nH]c(CSc2nc3ccccc3s2)nc2cc(Cl)ccc12	AHR activator 53 (no result: DAX1 inh-2)
O=C(NCCc1ccccc1)c1ccc(-c2ccccc2C(F)(F)F)o1	none (no result: DAX1 inh-2)
O=c1[nH]ncn2cccc12	none
CCCC(=O)Nc1ccc(S(=O)(=O)N2CCc3ccccc32)cc1	DAX1 inh-2 4.8 (no result: AHR activator)
COC(=O)c1cc(Br)c(=O)n(CCc2ccc(F)cc2)c1	AHR activator 56
Cc1ccc(NC(=O)c2sc3nc(CCl)[nH]c(=O)c3c2C)c(C)c1	DAX1 inh-1 3.7 (no result: AHR activator)
CSc1ccccc1NC(=O)CN(C)Cc1c(O)ccc2ccccc12	hcDAF12 agonist 6.2
CSCCC(NS(=O)(=O)c1ccc2c(c1)oc(=O)n2C)C(=O)NC1CCC(C)CC1 (configuration not stated)	DAX1 inh-1 3.7
Cc1cccc(C)c1OCC(=O)N=Nc1c(O)[nH]c2ccc(Br)cc12	none
Cn1c(Cc2c[nH]c3ccccc23)n[nH]c1=S	ssDAF-12 act 1.0
CC(C)(C)c1ccc(OCC(=O)NCC(c2cccs2)N2CCOCC2)cc1 (configuration not stated)	DAX1 inh-1 4.3
CC(=O)Nc1ccc(S(=O)(=O)N2CCN(c3cc(C)nc4ccccc34)CC2)cc1	none
CC(=O)[C@@H]1[C@@H](C(=O)c2ccc(F)cc2)[C@]2(C(=O)Nc3ccccc32)[C@H]2C=Cc3cc(F)ccc3N12	ssDAF-12 act 1.5
Cn1c(SCc2cccc([N+](=O)[O-])c2)nc2c(c1=O)SCC2	none
CC1CCCC(NC(=O)C2CCN(C(=O)Nc3ccccc3)CC2)C1C (configuration not stated)	none
COc1cccc(/C=N/NC(=O)CCn2c3ccccc3c3ccccc32)c1	ssDAF-12 act 1.4, AHR activator 73
O=C(NCCCc1ccccc1)[C@H](Cc1c[nH]c2ccccc12)NC1(C(=O)NCCc2c[nH]c3ccccc23)CCC1	none (no result: AHR activator, DAX1 inh-1, DAX1 inh-2)
O=C1/C(=C\c2cccnc2)Sc2ccccc21	AHR activator 53
O=C(CCc1nc2sc3c(c2c(=O)[nH]1)CCCC3)NCCOc1ccccc1	none
COc1ccc(C(C)=O)cc1COc1ccc(F)cc1	none
COc1cccc(N2CCN(C(=O)CCNS(=O)(=O)c3ccc(F)c(F)c3)CC2)c1	none
COc1cc2c(=O)n(Cc3ccco3)c(=O)n(CC(=O)c3cccc(Br)c3)c2cc1OC	none (no result: ssDAF-12 act, hcDAF12 agonist, DAX1 inh-1, DAX1 inh-2, hgDAF-12 ag)
COc1ccc2nc(NC(=O)c3ccccc3[N+](=O)[O-])sc2c1	DAX1 inh-2 4.4
